Source: PubChem (several laboratories)
This is a sample that favours compounds with a hit; in the whole collection about 2.4% have one here.
A3A deaminase: blocks human APOBEC3A ssDNA deamination; inhibition, % at 20 µM; actives 0.41% (n = 330,000); AID 493011; recombinant A3A, FAM/TAMRA ssDNA deamination fluorescence;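 active = at least 40% inhibition at 20 µM here, with at most 30% in a related deaminase screen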
A3G deaminase: APOBEC3G (human) deaminase inhibition. Q9HC16. recombinant A3G, ssDNA deamination FAM/TAMRA fluorescence. inhibition, % at 20 µM. actives 0.28% (n = 330,000);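 active = inhibition of at least 40% at 20 µM, with no more than 30% in the related APOBEC3A deaminase screen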
ADAM17 inh: ADAM17 inhibition, QFRET primary screen; recombinant ADAM17, EDANS/DABCYL FRET peptide cleavage; inhibition, % at 6.95 µM; actives 0.83% (n = 370,000); AID 720648;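 active = inhibition above the mean of compounds lying between control limits plus 3 SD, set per campaign, cut at about 8.5% in these data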
Target sequence (P78536 215-824 limits assumed): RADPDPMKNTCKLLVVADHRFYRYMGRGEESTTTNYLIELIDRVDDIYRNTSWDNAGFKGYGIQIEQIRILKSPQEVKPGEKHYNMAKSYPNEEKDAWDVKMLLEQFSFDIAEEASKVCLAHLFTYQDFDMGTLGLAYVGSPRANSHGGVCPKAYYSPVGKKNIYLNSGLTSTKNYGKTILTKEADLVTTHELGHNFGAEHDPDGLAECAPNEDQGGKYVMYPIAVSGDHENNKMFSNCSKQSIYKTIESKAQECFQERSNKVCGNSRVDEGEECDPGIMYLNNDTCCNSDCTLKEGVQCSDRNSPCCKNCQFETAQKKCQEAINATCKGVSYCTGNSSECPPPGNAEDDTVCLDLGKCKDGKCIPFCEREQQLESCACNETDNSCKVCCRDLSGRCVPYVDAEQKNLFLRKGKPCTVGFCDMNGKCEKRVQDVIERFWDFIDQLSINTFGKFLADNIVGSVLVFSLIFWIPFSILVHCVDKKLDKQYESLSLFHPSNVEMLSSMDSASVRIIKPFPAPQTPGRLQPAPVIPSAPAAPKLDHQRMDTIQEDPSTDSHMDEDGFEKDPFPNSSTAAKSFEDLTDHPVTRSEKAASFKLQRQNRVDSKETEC
ADAM10 inh: inhibitors of human ADAM10; actives 0.62% (n = 370,000); inhibition, % at 7 µM; O14672; recombinant ADAM10, EDANS/DABCYL FRET peptide cleavage, 3 h;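 active = inhibition above a per-campaign cutoff equal to the mean of compounds falling between control-based bounds plus 3 SD, cut at about 20% in these data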
NRP1-CendR mod: alters CendR peptide binding to human NRP-1. FAM-RPARPAR peptide binding to NRP-1, fluorescence polarization. inhibition, % at 25 µM. actives 0.85% (n = 360,000);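 active = inhibition or corrected inhibition above about 18%, plus a signal ratio from 0.5 to 1.5, limit read from the data, passing the limit was not always enough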
A3A conf: confirmation of human APOBEC3A DNA deaminase inhibitors; shares compounds with A3A deaminase; recombinant A3A, ssDNA deaminase UDG fluorescence assay; inhibition, % at 20 µM; actives 63% (n = 1,400); AID 493151;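 active = inhibition reaching a set limit, 80% of the first screen's cutoff, at 20 µM in any replicate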
UDG A3A counter: inhibits UDG, flagging false APOBEC3A inhibitors; shares compounds with A3A deaminase; UDG counterscreen, FAM/TAMRA uracil oligo fluorescence; inhibition, % at 20 µM; 1,000 tested, under 10 active; AID 504714; call rule not given here
Each line names hits and unclear results; the compound was inactive in the other large screens (follow-up assays come after a bar, where shown).

CN(Cc1ccc(Cl)c(Cl)c1)C(=O)C1=CC=CN2CCS(=O)(=O)N=C12	A3A deaminase 47 | A3A conf 43 | UDG A3A counter inactive
O=C(Nc1ccc(Cl)cc1Cl)C1CCCO1 (stereo not given)	none
Cc1cc(NS(=O)(=O)c2ccc(NC(=O)CSc3nnc(-c4ccncc4)n3-c3ccccc3)cc2)nc(C)n1	none (no result: A3A deaminase, A3G deaminase, NRP1-CendR mod)
CC1(CC(=O)N/N=C/c2cc([N+](=O)[O-])c(O)cc2O)OCCO1	A3A deaminase 48 | A3A conf 49 | UDG A3A counter inactive
Nc1nc2c(ncn2[C@@H]2O[C@H](C(=O)N[C@H](Cc3ccccc3)C(=O)NCc3ccc4c(c3)OCO4)[C@@H](O)[C@H]2O)c(=O)[nH]1	none (no result: A3A deaminase, A3G deaminase, NRP1-CendR mod)
CC(C)C[C@H](NC(=O)OC(C)(C)C)C(=O)N[C@@H](CO)[C@H](O)[C@@H]1C[C@@H]1C(=O)NC1CC1	none
COc1ccc(-c2nnc3sc(C4CCCCC4)nn23)cc1OC	A3A deaminase 49 | A3A conf inactive
O=C(/C=C/c1ccco1)OCC(=O)N1CCCCC1	A3A deaminase 49 | A3A conf 38 | UDG A3A counter inactive
CC(=O)OC1C2CCC1C([N+]1(C)CCCCC1)CC2 (stereo not given)	A3A deaminase 73 | A3A conf 73 | UDG A3A counter inactive
Cc1ccc(NC(=O)CN(C)CC(=O)Nc2ccc(F)c(Cl)c2)cc1	A3A deaminase 61.0 | A3A conf inactive
CC(=O)c1cccc(OC(=O)c2ccc3c(=O)n4c(nc3c2)CCC4)c1	A3A deaminase 65 (no result: ADAM17 inh, ADAM10 inh) | A3A conf 47 | UDG A3A counter inactive
Cc1c[nH]c2cccc(-c3c(Cl)cccc3Cl)c12	none (no result: A3A deaminase, A3G deaminase, NRP1-CendR mod)
Cc1ccc(NC(=O)C2CCN(C(=O)c3cccs3)CC2)c(C)c1	A3A deaminase 44 | A3A conf 67 | UDG A3A counter inactive
Cc1c(C(=O)N2CCCCC2)oc2ccc(Br)cc12	none
COC/C=C/C1=CC2=CC(=O)C(C)(OC(=O)c3cnc4ccccc4n3)C(=O)C2=CO1 (stereo not given)	A3A deaminase 44 (no result: ADAM17 inh, ADAM10 inh, NRP1-CendR mod) | A3A conf 39
Cc1[nH]c(=O)[nH]c(=O)c1CCSSCCc1c(C)[nH]c(=O)[nH]c1=O	none (no result: A3A deaminase, A3G deaminase, NRP1-CendR mod)
Cc1cc(=O)[nH]c(SCC(=O)NCc2ccco2)n1	A3A deaminase 65 | A3A conf 55 | UDG A3A counter inactive
CCCCn1nnnc1C(c1cc2ccccc2o1)N1CCN(c2ccccc2F)CC1 (stereo not given)	none (no result: A3A deaminase, A3G deaminase)
O=S(=O)(O)c1cc(O)c2c(O)c(N=Nc3cc(Cl)ccc3O)c(S(=O)(=O)O)cc2c1	A3A deaminase 91 (no result: ADAM17 inh, ADAM10 inh) | A3A conf 90 | UDG A3A counter inactive
COc1cc(/C=C2\SC(=S)N(NC(=O)c3ccc(O)c(OC)c3)C2=O)ccc1O	none
COCc1[nH]nc2c1C(c1ccc(F)cc1)NC2=O (stereo not given)	none (no result: A3A deaminase, A3G deaminase, NRP1-CendR mod)
CC(NC(=S)Nc1ccc(F)cc1)c1ccccc1 (stereo not given)	A3A deaminase 88 | A3A conf inactive | UDG A3A counter inactive
C[C@H](CO)N1C[C@H](C)[C@@H](CN(C)S(C)(=O)=O)Oc2ccc(NC(=O)Nc3ccc(C(F)(F)F)cc3)cc2C1=O	none
Cc1ccc([N+](=O)[O-])cc1NC(=O)c1ccccc1	none
O=C(O)c1cc(-c2ccco2)nc2ccccc12	none
CC(C)NC(=O)C(C)N1CCN(S(=O)(=O)c2ccc3ccccc3c2)CC1 (stereo not given)	A3A deaminase 57.0 | A3A conf 59.4 | UDG A3A counter inactive
CCOC(=O)Cn1c2c(c(=N)c3c1CCC3)CCCC2	none
c1ccc2c(c1)-c1nc3ccccc3cc1C2N1CCCCC1 (stereo not given)	none (no result: A3A deaminase, A3G deaminase)
CCOC(=O)CC1(C)OCC(C[N+]2(C)CCCCC2)O1 (stereo not given)	A3A deaminase 78.0 | A3A conf 80.6 | UDG A3A counter inactive
CCCCn1c(N)c(N(CCOC)C(=O)c2cc(-c3ccc(OC)c(OC)c3)nc3ccccc23)c(=O)[nH]c1=O	A3A deaminase 52 | A3A conf 40 | UDG A3A counter inactive
CC(C)c1[nH]nc2c1C(c1cccc(C(F)(F)F)c1)NC2=O (stereo not given)	none (no result: A3A deaminase, A3G deaminase, NRP1-CendR mod)
COCOc1ccc(C=O)cc1OCOC	NRP1-CendR mod 22
CCCCN(C(=O)c1cc(-c2ccco2)nc2ccccc12)c1c(N)n(CCCC)c(=O)[nH]c1=O	none
CC(C)[C@@H]1CC[C@@H](C)C[C@H]1OC[B-](F)(F)F	none (no result: A3A deaminase, A3G deaminase, NRP1-CendR mod)
CCCCCCCCN1C(=O)N2Cc3ccc(C)cc3C2CS1(=O)=O (stereo not given)	none (no result: A3A deaminase, A3G deaminase, NRP1-CendR mod)
O=C(O)c1ccc(CSc2n[nH]c(-c3ccco3)n2)cc1	A3A deaminase 85 | A3A conf 59 | UDG A3A counter inactive
CCCOC(=O)Nc1cc(OC)c(Cl)cc1OC	NRP1-CendR mod 16.7
N=c1c2c(ncn1Cc1ccco1)Oc1cc(O)ccc1C2c1ccccc1 (stereo not given)	none
O=C(Cn1c(=O)oc2ccccc21)Nc1nc(-c2ccccc2)cs1	none
COCCNC(=O)C1(C)C=CC2(CCCCC2)N1C(=O)c1ccccc1 (stereo not given)	none
CC(=O)NC1CCCCN(C)C1=O (stereo not given)	none (no result: A3A deaminase, A3G deaminase, NRP1-CendR mod)
O=C(COC(=O)Cc1cccc(C(F)(F)F)c1)Nc1cccc2ccccc12	A3A deaminase 41 | A3A conf inactive | UDG A3A counter inactive
O=C(CC1(O)C(=O)Nc2cc(Cl)cc(Cl)c21)c1ccccc1O (stereo not given)	A3A deaminase 65, NRP1-CendR mod 43 | A3A conf inactive | UDG A3A counter inactive
COC(=O)c1ccc(N2NC(=O)/C(=C/c3ccc(-c4ccc(Cl)c(C(=O)O)c4)o3)C2=O)cc1	A3A deaminase 59 | A3A conf 70 | UDG A3A counter inactive
Cc1cc(F)ccc1NC(=O)C1CCCO1 (stereo not given)	A3A deaminase 57 | A3A conf inactive | UDG A3A counter inactive
Cc1ccc(S(=O)(=O)N2CCN(CC(=O)N(CC(C)C)c3c(N)n(CC(C)C)c(=O)[nH]c3=O)CC2)c(C)c1	NRP1-CendR mod 49
CCOC(=O)N1CCN(c2ccc(C(=O)c3cccc(F)c3)cc2)CC1	A3A deaminase 45 (no result: ADAM17 inh, ADAM10 inh) | A3A conf inactive | UDG A3A counter inactive
COc1cccc2sc(Nc3nc(-c4ccncc4)cs3)nc12	A3A deaminase 45 | A3A conf 24 | UDG A3A counter inactive
COCCN(C(=O)c1cc(-c2ccco2)nc2ccccc12)c1c(N)n(Cc2ccccc2)c(=O)[nH]c1=O	A3A deaminase 46 | A3A conf 32 | UDG A3A counter inactive
COc1ccc(S(=O)(=O)/N=C2/NC(=O)/C(=C/c3ccco3)S2)cc1	A3A deaminase 46 | A3A conf 24 | UDG A3A counter inactive
CCOc1ccc(CN2C(=O)c3ccccc3C2=O)cc1C(=O)NC1CC(C)(C)NC(C)(C)C1	A3A deaminase 45 | A3A conf 64 | UDG A3A counter inactive
OCc1ccccc1CNCc1ccccc1	none
O=C(NCc1ccc2c(c1)OCO2)C1CCCN1S(=O)(=O)c1ccc(F)cc1 (stereo not given)	A3A deaminase 55.1 | A3A conf inactive | UDG A3A counter inactive
O=C(COC(=O)CCc1c[nH]c2ccccc12)Nc1ccccc1	none
